p53null 32C tox: selectivity test: cytotoxicity in p53 null cells, permissive temperature; H1299-neo p53 null cells, ATP luminescence, 24 h, 32C; Potency, µM (doses to about 46.1 µM), without a hit: top-dose activity change, negative = cytotoxicity, usual class: cytotoxic; 55,000 tested, 0.62% active;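 further: 0% = DMSO only and -100% = full killing by 100 µM tamoxifen; nearly all actives have a fitted effect of over 55% in size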
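AC50 values derive from Hill modelling of qHTS concentration-response data (up to 46 uM) in H1299-neo cells. Cells were treated 24 h at 32C following overnight attachment at 37C; viability was read as cellular ATP.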
PMP22 txn: modulates PMP22 transcription in S16 Schwann cells; S16 Pmp22-F2sN Schwann cells, FLuc/NLuc coincidence luminescence, 24 h; Potency, µM (top dose mostly 57.5 µM), for the others: top-dose activity change, negative = inhibition, most hits filed as inhibitors; 43,000 tested, 2% active; active means clear falling dose curves in both reporters; inconclusive means both reporters move, but less clearly or upward; inactive means either reporter flat; the % is the NLuc reporter signal
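Rat S16 Pmp22-F2sN cells, 500-1,000/well in phenol red-free DMEM + 10% FBS, compound-treated 24 h (37C, 5% CO2). Luminescence: FLuc read, Stop&Glo added, NLuc read.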
S16 viability: S16 Schwann cell cytotoxicity | S16 Pmp22-F2sN Schwann cells (luciferase reporters placed in the Pmp22 gene) viability, CellTiter-Glo, 24 h | Potency, µM (highest dose often 57.5 µM), for the others: at the highest dose activity change, negative = cytotoxicity, usual class: cytotoxic | 43,000 tested, 0.48% active | AID 1508642; further: nearly all actives have a fitted effect of over 65% in size
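Rat S16 Schwann reporter line, 24 h treatment with library compounds delivered at 23 nL per well. Cell viability by CellTiter-Glo luminescence.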
p53null 39C tox: p53 null cell cytotoxicity, nonpermissive temperature; AID 904; H1299 p53-null (neo) cells, 39C, ATPlite viability, 24 h; Potency, µM (highest dose often 46.1 µM), for inactives: top-dose activity, negative = cell killing, actives largely listed as cytotoxic; 55,000 tested, 0.97% active;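 further: 0% = DMSO only and -100% = full killing by 100 µM tamoxifen; nearly all actives have a fitted effect of over 50% in size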
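Temperature-shift cytotoxicity format: compound titrations on p53-null or A138V-expressing H1299 cells held 24 hr at 39C, cell ATP then measured, AC50 from Hill model.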
mTORC1 inh: mTORC1 pathway inhibition measured by phospho-rpS6. Tsc2-/- p53-/- MEF, phospho-rpS6 immunofluorescence/PI, 24 h. Potency, µM (doses to about 38.3 µM), without a hit: at the top dose activity change, negative = inhibition, usual class: inhibitors. 44,000 tested, 0.78% active;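 further: plate controls were DMSO for no effect and rapamycin for full effect; nearly all actives have a fitted effect of over 50% in size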
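Tsc2-/-, p53-/- MEFs (empty-vector stable line) in DMEM + 10% FBS were treated with compounds 24 h at 37 degree Celsius, fixed, and immunostained for phospho-rpS6 (Alexa-488) with propidium iodide counterstain. Laser-scanning cytometry gave % positive cells, normalized against 7.5 nM rapamycin and DMSO.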
Numbers without * were called inactive. Shown are actives, neighbours in structure and some others; about 3.2% of the full set was active somewhere. Unless noted, the call rests on the fitted dose curve; in most records, active means well fitted curve in the direction sought with a large enough effect; inconclusive means small, poorly fitted or top-dose-only effect, or another doubt; inactive means no such curve, though single readings can be large; an effect the other way counts as inactive or inconclusive. Unless noted, on the % scale 0 is the no-effect control and ±100 the full control effect; potency means the concentration at half of the fitted maximal effect.

How did CCOc1ccc(NC(=O)Cn2c(=O)n(CCCCCC(=O)NCc3ccccc3)c(=O)c3sccc32)cc1 do in these assays?
p53null 32C tox: -12.8%; PMP22 txn: inconclusive; S16 viability: 20µM*; p53null 39C tox: -19.9%; mTORC1 inh: inconclusive

What do the screens show for `Cc1ccc(C)c(N2CCN(CCCNC(=O)c3cnn(-c4cccc(Cl)c4)c3C3CCN(C(=O)OC(C)(C)C)CC3)CC2)c1`?
p53null 32C tox: -22.4%; PMP22 txn: inconclusive; S16 viability: inconclusive; p53null 39C tox: inconclusive; mTORC1 inh: inconclusive

What do the screens show for `CCOC(=O)CSc1nc2ccc(Nc3nc(N4CCOCC4)nc(N4CCOCC4)n3)cc2s1`?
p53null 32C tox: 0.4%; p53null 39C tox: 2.7%

What do the screens show for `C#CC(C)(C)NS(=O)(=O)c1cc(-c2nnc(Nc3ccc(C)cc3)c3ccccc23)ccc1C`?
p53null 32C tox: 17.2%; PMP22 txn: inconclusive; S16 viability: inconclusive; p53null 39C tox: 8.7%; mTORC1 inh: -5.0%

Results for CCOc1ccccc1NC(=O)CCCc1nc(-c2ccccc2Cl)no1 ?
p53null 32C tox: -1.6%; PMP22 txn: -17.2%; S16 viability: 7.7%; p53null 39C tox: 1.3%; mTORC1 inh: -9.1%

What do the screens show for `Cc1cc(Nc2cccc(Cl)c2)nc2ccc(NC(=O)c3cccnc3)cc12`?
p53null 32C tox: inconclusive; PMP22 txn: inconclusive; S16 viability: inconclusive; p53null 39C tox: 25.1µM*; mTORC1 inh: -3.2%

What do the screens show for `CSc1n[nH]c(NCc2ccc(C)cc2)n1`?
p53null 32C tox: 20µM*; p53null 39C tox: 11.2µM*

What do the screens show for `CC(C)NC(=O)C1CCC(Cn2c(=O)c3sccc3n(CC(=O)Nc3ccccc3)c2=O)CC1` (stereo unspecified)?
p53null 32C tox: -0.4%; PMP22 txn: inconclusive; S16 viability: 25.1µM*; p53null 39C tox: 1.3%; mTORC1 inh: 1.4%

Results for CC1CCCN(c2ncnc3c2cnn3-c2ccc(F)cc2)C1 (stereo unspecified) ?
p53null 32C tox: 2.82µM*; PMP22 txn: 3.0%; S16 viability: 10.9%; p53null 39C tox: inconclusive; mTORC1 inh: 10.6%

What do the screens show for `Cc1cccc(N2CCN(C(=O)c3ccc4c(c3)N(Cc3ccccc3F)C(=O)c3ccccc3S4=O)CC2C)c1` (stereo unspecified)?
p53null 32C tox: -0.8%; PMP22 txn: 9.04µM*; S16 viability: 10.9%; p53null 39C tox: 1.1%; mTORC1 inh: -9.6%

What do the screens show for `COc1ccc(C(=O)N(Cc2ccc(N(C)C)cc2)Cc2ccco2)cc1Cl`?
p53null 32C tox: 45.2%; PMP22 txn: inconclusive; S16 viability: 6.6%; p53null 39C tox: -2.4%; mTORC1 inh: 1.6%

How did Cc1ccc(NS(=O)(=O)c2ccc3nc(-c4ccccc4)[nH]c3c2)c(Br)c1 do in these assays?
p53null 32C tox: -5.7%; PMP22 txn: -4.0%; S16 viability: -3.7%; p53null 39C tox: -20.9%; mTORC1 inh: -20.2%

How did COc1ccc(Cn2c(C(=O)O)c(CNCc3ccc(SC)cc3)c3ccc(OC)cc32)cc1 do in these assays?
p53null 32C tox: 4.2%; PMP22 txn: inconclusive; S16 viability: inconclusive; p53null 39C tox: inconclusive; mTORC1 inh: 16.5µM*

How did CCOC(=O)c1ccc(NC(=O)Cn2cc(C(=O)c3ccc(Cl)cc3)c(=O)c3ccc(C)nc32)cc1 do in these assays?
p53null 32C tox: 4.9%; PMP22 txn: 12.1µM*; S16 viability: inconclusive; p53null 39C tox: -20.8%; mTORC1 inh: 2.7%

Results for Cc1ccccc1CCNC(=O)c1ccc2c(c1)c(C)c(C)n2Cc1ccccc1 ?
p53null 32C tox: 13.2%; PMP22 txn: inconclusive; S16 viability: inconclusive; p53null 39C tox: 9.3%; mTORC1 inh: -2.2%
